Test results from PubChem BioAssay.
Active and inactive are the calls of the source. No rule for the calls is given here.

Each compound was assayed against Pantothenate synthetase (Mycobacterium tuberculosis (strain ATCC 25618 / H37Rv)) (UniProt P9WIL5) (assay: Coupled enzyme confirmation of inhibitors against recombinant Mtb PanC (AID 375;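 also: 0% = full reaction with vehicle and 100% = no enzyme background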)). Conditions: coupled enzyme assay; at 10 µM, active compounds read high.
Pantothenate synthetase (Mycobacterium tuberculosis (strain ATCC 25618 / H37Rv)), sequence (P9WIL5 whole entry, looked up): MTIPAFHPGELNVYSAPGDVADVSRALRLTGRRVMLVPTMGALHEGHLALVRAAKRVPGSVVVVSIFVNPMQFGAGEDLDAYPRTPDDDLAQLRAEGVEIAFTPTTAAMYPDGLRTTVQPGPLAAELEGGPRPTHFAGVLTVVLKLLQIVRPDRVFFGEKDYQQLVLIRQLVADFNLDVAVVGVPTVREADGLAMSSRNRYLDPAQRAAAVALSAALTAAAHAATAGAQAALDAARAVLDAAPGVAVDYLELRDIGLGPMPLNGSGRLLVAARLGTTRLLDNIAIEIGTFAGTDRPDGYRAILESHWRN
With `CCCC(=O)Nc1cc(C)c(NC(=O)c2ccccn2)cn1` the inhibition was 0% (inactive).
For `COc1ccc(-c2noc(COc3ccc(Cl)c(C)c3)n2)cc1`, the inhibition was 0% (inactive).
In the case of `Cc1ccc(-n2nc(-c3cccs3)cc2C(=O)NCC2CCCO2)c(C)c1` (stereo not given), the inhibition is reported as 0% (inactive).
With `Cc1cccc(N2CCN(C(=O)C3CCCN(S(=O)(=O)c4c(C)noc4C)C3)CC2)c1C` (stereo not given) the inhibition was 0% (inactive).
With `Nc1cccc(C(=O)O)c1` the inhibition was 0% (inactive).
With `Cc1ccc(S(=O)(=O)NCC(=O)N(CC(=O)NCc2ccccc2)CC2CCCO2)cc1` (stereo not given) the inhibition was 2% (inactive).
For `CC(C)OC(=O)c1ccc(OC(=O)c2cccnc2)cc1`, the inhibition was 0% (inactive).
In the case of `O=C(O)c1ccc(-n2nc(C(F)(F)F)c3c2-c2ccoc2CC3)cc1`, the inhibition is reported as 0% (inactive).
`Nn1c(SCC(=O)Nc2ccccc2)nnc1-c1cccnc1` was tested, and the inhibition was 0% (inactive).
For `CC(=O)c1c(C)[nH]c(C(=O)NC2=NCCS2)c1C`, the inhibition was 0% (inactive).
With `Cc1cc(C)c(Cn2c(=O)n(CCCC(=O)NCc3ccco3)c(=O)c3ccccc32)c(C)c1` the inhibition was 7% (inactive).
With `Cc1ccc2occ(CN3CCN(c4ccccc4)CC3)c(=O)c2c1` the inhibition was 0% (inactive).
`CCOc1cc(C)c(C(C)C)cc1S(=O)(=O)N1CCN(C)CC1` was tested, and the inhibition was 0% (inactive).
`COC(=O)c1sc(N2C(=O)C(O)=C(C(=O)c3ccc(C)o3)C2c2ccc(F)cc2)nc1C` (stereo not given) was tested, and the inhibition was 8% (inactive).
In the case of `CCN1C(=O)/C(=C/N2CCc3ccccc32)SC1=S`, the inhibition is reported as 0% (inactive).
With `Cc1cc(C)nc(SCc2csc(N)n2)n1` the inhibition was 1% (inactive).
In the case of `COC(=O)CS(=O)(=O)c1nnc([C@H](Cc2ccccc2)NC(=O)OC(C)(C)C)o1`, the inhibition is reported as 1% (inactive).
`CCOC(=O)CN1C2=NCCN2c2ccccc21` was tested, and the inhibition was 6% (inactive).
`CN1CCN(C(c2cccc(C(F)(F)F)c2)c2nnnn2C(C)(C)C)CC1` (stereo not given) was tested, and the inhibition was 1% (inactive).
For `CC(C)c1nnc(NC(=O)CCC(=O)NCc2ccc3c(c2)OCO3)s1`, the inhibition was 3% (inactive).
In the case of `CCOC(=O)CSc1nc2cc(C(=O)NCc3ccco3)ccc2c(=O)n1C1CCCCC1`, the inhibition is reported as 0% (inactive).
For `CC(COc1ccccc1)NC(C)C(O)c1ccc(O)cc1` (stereo not given), the inhibition was 0% (inactive).
In the case of `O=C(CCn1nc(-c2ccccc2)ccc1=O)N1CCCC1`, the inhibition is reported as 0% (inactive).
With `O=S(=O)(c1ccccc1)N1CCN(C2CCCCCCC2)CC1` the inhibition was 8% (inactive).
With `CSc1c(C#N)c(N)c(C#N)c2c1COC(C)(C)C2` the inhibition was 0% (inactive).
In the case of `COc1ccccc1NC(=O)C1=C(C)Nc2nnnn2C1c1ccccc1OC` (stereo not given), the inhibition is reported as 2% (inactive).
In the case of `CN(C)CCCN1C(=O)CSC1c1ccccc1` (stereo not given), the inhibition is reported as 0% (inactive).
With `NS(=O)(=O)c1cc2c(cc1Cl)NC(CSCc1ccccc1)=NS2(=O)=O` the inhibition was 0% (inactive).
`COCCn1c(SCC(=O)Nc2ccc3c(c2)OCCO3)nc2c(c1=O)SC(C)C2` (stereo not given) was tested, and the inhibition was 3% (inactive).
For `CSC1=NCCN1C(=O)c1ccc(S(=O)(=O)N2CCCC2)cc1`, the inhibition was 0% (inactive).
In the case of `O=c1oc2ccccc2n1CCn1c2ccccc2c2nc3ccccc3nc21`, the inhibition is reported as 0% (inactive).
In the case of `COc1ccccc1CNC(=O)CCn1c(=O)[nH]c2ccsc2c1=O`, the inhibition is reported as 2% (inactive).
For `Cn1cc(C(=O)c2ccc(F)cc2)cc1-c1nc2ccccc2n1C`, the inhibition was 6% (inactive).
With `Cn1cnnc1SCC(=O)Nc1sc2c(c1C#N)CCCCC2` the inhibition was 1% (inactive).
`CCOC(=O)CSc1nnc2n1C(C)(C)Cc1ccccc1-2` was tested, and the inhibition was 3% (inactive).
In the case of `O=C(NCCN1CCOCC1)c1csc2c1CCCC2`, the inhibition is reported as 0% (inactive).
For `COc1ccc(-c2cc(C(F)(F)F)n3ncc(C(=O)NCC4CCCO4)c3n2)cc1` (stereo not given), the inhibition was 0% (inactive).
For `CCCCN(CC)CCCNC(=O)CS(=O)(=O)Cc1nc(-c2cccc(OC)c2)oc1C`, the inhibition was 0% (inactive).
For `CC1=C(C(=O)NC2CCC(C)CC2)C2(CCC(C)CC2)OC1=O` (stereo not given), the inhibition was 2% (inactive).
With `Cc1ccc(N2CC(C(=O)Nc3nnc(C)s3)CC2=O)cc1` (stereo not given) the inhibition was 6% (inactive).
